IL-2 act – qHTS of IL-2 Activators | IL-2 activation reporter assay, cell-based qHTS; stimulated with anti-CD3/CD4/CD28 beads; in transgenic mouse T cells | activation, % (series mostly up to about 46 µM) | hit rate 0.065% among 360,000 | AID 652025, 2013; in the data active means activation above about 50%; inconclusive means mostly about 30% to 49%
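First, unstimulated transgenic mouse T cells were exposed to compound for 60 min. Next, anti-CD3/anti-CD4-coated beads with anti-CD28 were added. Finally, after 18 h at 37 degrees C, EGFP and DsRed were imaged.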
Nrf2 ARE act – qHTS of Nrf2 Activators; AREc32 ARE-luciferase reporter (MCF7-derived line), luminescence, 24 h; Potency, µM (titrated, usually from 46.1 µM), hits mostly activators; hit rate 0.31% among 410,000; further: nearly all actives have a fitted effect of over 65% in size
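Reporter line AREc32 (ARE-Fluc), seeded overnight in OPTI-MEM with 5% FBS; compound pin-transferred, 24 hr at 37 deg C, 5% CO2; luminescent read-out.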
BRCA1 expr act – qHTS Assay to Identify Small Molecule Activators of BRCA1 Expression; Potency, µM (highest dose often 46.1 µM), hits mostly activators; MCF7-BRCA1-FFLuc reporter, luminescence, 48 h; response scale: scaled: vehicle 0%, 10 µM genistein 100%; hit rate 1.1% among 380,000; further: nearly all actives have a fitted effect of over 80% in size
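First, MCF7-BRCA1-FFLuc cells (2000/well) attach for 2 h; next, compounds are pin-added and incubated 48 h at 37 °C; finally, luciferase reagent is added and luminescence read after 15 min.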
ELG1 repair inh – qHTS screen for small molecules that inhibit ELG1-dependent DNA repair in human embryonic kidney (HEK293T) cells expressing luciferase-tagged ELG1. Potency, µM (top dose mostly 46.1 µM), usual class: inhibitors. hit rate 2.3% among 330,000. HEK293T ELG1-luciferase reporter, luminescence, 16 h; DNA damage induced by 5-fluorouridine; further: nearly all actives have a fitted effect of over 55% in size
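Reporter activity after DNA damage by 5-fluorouridine is monitored. Compound-treated cells incubate 16 hr at 37 °C, then ONE-Glo is added for 30 min before luminescence reading.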
Of the large screens only hits and unclear results are named; the others gave an inactive call. Rows were chosen to be rich in hits. Some 3.1% of all compounds tested hit in one or more screens of this group. Unless noted, the call rests on the fitted dose curve; in most records, active means well fitted curve in the direction sought with a large enough effect; inconclusive means small, poorly fitted or top-dose-only effect, or another doubt; inactive means no such curve, though single readings can be large; an effect the other way counts as inactive or inconclusive.

Cc1ccc(COC(=O)c2cc(S(=O)(=O)N3CCOCC3)ccc2C)cc1	ELG1 repair inh 23.1µM
CCCCOc1ccc2c(c1)C(=O)c1cc(O)ccc1-2	BRCA1 expr act 3.5µM, ELG1 repair inh inconclusive
O=C(Nc1cccc(-c2nc3ccccc3o2)c1)c1cc([N+](=O)[O-])ccc1N1CCOCC1	none (no result: IL-2 act, ELG1 repair inh)
O=S(=O)(Nc1cc(Sc2ncn[nH]2)c(O)c2ccccc12)c1ccccc1	ELG1 repair inh 23µM
CC(C)(C)c1ccc(C(=O)Nc2cccc([N+](=O)[O-])c2)cc1	ELG1 repair inh inconclusive
CCCCN(C)c1c(C)nc2ccc(C(=O)Nc3cc(-c4ccccc4)ccc3OC)cn12	none (no result: ELG1 repair inh)
COc1ccc(-c2cc(C(=O)Nc3ccc(O)cc3)c3ccccc3n2)cc1OC	ELG1 repair inh inconclusive
COc1ccccc1C(=O)NCCC(=O)NC1CCCCC1C (centres undefined)	none
C=CC[C@H](CC(=O)N(CCO)Cc1ccccc1)C(=O)N[C@H](COC(=O)[C@@H](CC=C)Cc1ccc(F)cc1)Cc1ccccc1	ELG1 repair inh 20.6µM
COc1ccc(S(N)(=O)=O)cc1C(=O)OCC(=O)N1c2ccccc2NC(=O)C1(C)C	none
CCCN(C(=O)c1noc2c1COc1ccc(C)cc1-2)c1ccc(Cl)c(Cl)c1	none (no result: IL-2 act, ELG1 repair inh)
N#Cc1ccc(-c2nc3ccccc3nc2-c2ccccc2)cc1C#N	ELG1 repair inh 16µM
NS(=O)(=O)c1ccc(CCNC(=O)c2ccc(Br)s2)cc1	none
O=C(NCC(c1ccc(Cl)cc1)N1CCCCC1)c1ccccc1 (centres undefined)	none (no result: IL-2 act, BRCA1 expr act, ELG1 repair inh)
Brc1cccc[n+]1Cc1ccc(C[n+]2ccccc2Br)cc1	none (no result: IL-2 act, Nrf2 ARE act, ELG1 repair inh)
COc1ccc(C(N)c2csc(Nc3ccc(S(C)(=O)=O)cc3)n2)cc1 (centres undefined)	none (no result: ELG1 repair inh)
O=C(CSc1ccccn1)Nc1ccc2c(c1)OCO2	ELG1 repair inh inconclusive
COc1cc2c(cc1OC)CN(C(=O)/C=C/c1ccc([N+](=O)[O-])cc1)CC2	none
COc1ccc(CNC(=O)C23CC4CC(CC(Br)(C4)C2)C3)cc1	none
CCN(C(=O)C=Cc1ccco1)c1ccccc1	Nrf2 ARE act 14µM (no result: ELG1 repair inh)
CN1CCN(C(=O)/C=C\c2ccc(Cl)cc2)CC1	none
O=C(CNC(=O)c1ccc(Cl)cc1)c1ccc(Cl)cc1	BRCA1 expr act 11µM, ELG1 repair inh inconclusive
CCN(C(=O)C1CCN(S(=O)(=O)c2ccc3c(c2)CCCN3C(=O)C2CCC2)CC1)c1cccc(C)c1	none (no result: IL-2 act, BRCA1 expr act, ELG1 repair inh)
COc1ccc(NC(=O)/C=C/c2cc(Br)ccc2OC)cc1	ELG1 repair inh inconclusive
O=C(OCC(=O)N1CCc2ccccc21)c1c2c(nc3ccccc13)CCCC2	ELG1 repair inh inconclusive
COCCNC(=O)C1CC(c2ccc([N+](=O)[O-])cc2)=NO1 (centres undefined)	none
Cc1cccc(NC(=O)CN2CCc3cc4c(cc3C2C)OCCCO4)c1 (centres undefined)	ELG1 repair inh 21µM
Cc1ccc2c(c1)COc1c3ccc(C(=O)N[C@@H](CO)C(C)C)cc3nn1-2	BRCA1 expr act 6.31µM, ELG1 repair inh inconclusive
CCC(=O)Nc1ccc(NC(=O)c2cccc(OC)c2)nc1	BRCA1 expr act 11µM, ELG1 repair inh inconclusive
O=C(CSc1ccccn1)c1ccc2c(c1)OCO2	BRCA1 expr act 7.08µM, ELG1 repair inh inconclusive
CCN(CC)CCNC(=O)c1ccc(-n2c(-c3ccccc3)cc3c2CCCC3)cc1	Nrf2 ARE act 11.2µM (no result: IL-2 act, BRCA1 expr act, ELG1 repair inh)
COc1ccc(OC)c(CNC(=O)c2cc3cc4ccc(OC)cc4nc3o2)c1	none (no result: IL-2 act, ELG1 repair inh)
CCOC(=O)c1c(S(=O)(=O)NCC(=O)N2CCN(c3cccc(Cl)c3)CC2)c(C)n(C)c1C	none (no result: IL-2 act, BRCA1 expr act, ELG1 repair inh)
Cc1ccc(N=C2NC(=O)/C(=C/C=C/c3ccco3)S2)cc1	Nrf2 ARE act 2.5µM
CCSc1cc(C)nc2c(-c3ccccc3)cnn12	Nrf2 ARE act 16µM, ELG1 repair inh inconclusive
